Measurements as given in PubChem BioAssay AID1010 (Sanford-Burnham Center for Chemical Genomics, 2008).
Screen size: about 48,000 compounds; about 160 (0.33%) were called active. This is one part of a sample in which actives are shown more often than they occur. Values without a mark were called inactive.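 The calls were made as follows: active = survival measured by cellular ATP above 50% at 15 µg/ml in the first screen; inactive = the rest.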

Experiment: protection against thapsigargin ER stress killing – CSM14.1 cells, ATP luminescence, primary screen (AID 1010);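 also: cell death triggered by about 15 µM thapsigargin; ATP read 24 h after thapsigargin was added; plate controls were thapsigargin with DMSO for no effect and DMSO without thapsigargin for full effect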
Conditions: CSM14.1 thapsigargin ER stress survival, stronger effect = higher value, screened at 15 µg/mL (by protocol)

SMILES	relative survival (cellular ATP)
COc1ccc(NC(=O)c2cccc(N3C(=O)c4ccc(C(=O)Nc5ccc(OC)cc5)cc4C3=O)c2)cc1	0.4%
CCOc1cc(C=C2C(=O)c3ccccc3C2=O)ccc1OCc1ccc(Cl)cc1Cl	11.4%
CC1=C(C(=O)Nc2ccccc2)C(c2ccc3c(c2)OCO3)NC(=S)N1 (stereo unspecified)	10.1%
COc1ccc(/C=C(/NC(=O)c2ccco2)C(=O)Nc2ccc(C(C)=O)cc2)cc1	2.4%
COc1ccc(C2CC(=O)C3=C(C2)Nc2ccccc2NC3c2cc(F)ccc2F)cc1 (stereo unspecified)	-0.8%
CCc1cccc(C)c1NC(=O)c1ccc(C)c([N+](=O)[O-])c1	0.4%
CCOC(=O)c1ccc(NS(=O)(=O)c2cc(C(=O)Nc3ccccc3)ccc2C)cc1	4.6%
O=C(O)CCCNC(=O)c1ccccc1NC(=O)c1ccccc1	7.8%
CCOc1cc(C2NC(=S)NC(C)=C2C(=O)Nc2ccccc2C)ccc1O (stereo unspecified)	-0.3%
O=C(O)c1ccccc1C(=O)N1CCN(C(=O)c2ccccc2C(=O)O)CC1	-0.9%
CS(=O)(=O)N1CCN(Cc2ccc(Br)cc2)CC1	-1.6%
COc1cc(OC)c(C2NC(=S)NC(C)=C2C(=O)Nc2ccc(Cl)cc2)cc1OC (stereo unspecified)	7.2%
Cc1ccc(N2C(=O)/C(=C/c3sccc3C)SC2=S)cc1	9.2%
COc1ccc(Br)cc1-c1nc2nnc(C)n2[nH]1	7.4%
COC(=O)C1=C(C)NC2=C(C(=O)CC(c3ccc(OC)c(OC)c3)C2)C1c1ccc(OC)c(OC)c1 (stereo unspecified)	8.8%
CN(C1=NS(=O)(=O)c2ccccc21)c1ccccc1	3.5%
COc1ccc(C2/C(=C(\O)c3ccc(Cl)cc3)C(=O)C(=O)N2CCCn2ccnc2)cc1 (stereo unspecified)	13%
CCN1C(=O)/C(=C\c2ccc(OC)c([N+](=O)[O-])c2)C(C(=O)OC)=C1C	11.8%
O=C(NNC(=O)c1cc(NC(=O)c2ccc([N+](=O)[O-])cc2)cc(C(=O)NNC(=O)c2ccccc2)c1)c1ccccc1	10%

SMILES	relative survival (cellular ATP)
COc1ccc(/C=C2\SC(=S)N(CC(=O)OCCN(C)C)C2=O)cc1	-6.1%
NNC(=O)c1n[nH]c2c1CCCCCCCCCC2	-1.8%
COc1ccccc1/C=N/NC(=O)c1cc(C23CC4CC(CC(C4)C2)C3)[nH]n1	3%
C=CCc1c(C)nc(-c2ccccc2)nc1Nc1ccc(C(=O)O)cc1	0.2%
COc1ccc(CN2CCN(C(=O)c3cccc(Cl)c3)CC2)cc1OC	2.9%
OC1(C#Cc2ccccc2)CCN(Cc2ccccc2)CC1	-6%
O=S(=O)(/N=C/c1ccccc1)c1cccs1	1.2%
COc1cc(OC)cc(C(=O)N2CCN(C)CC2)c1	4.1%
CN(C)c1cccc(C(=O)N2CCN(c3cccc(Cl)c3)CC2)c1	-2.8%
COC(=O)C(NC(=O)CCC1CCCCC1)C12CC3CC(CC(C3)C1)C2 (stereo unspecified)	13.9%
COc1ccc(-c2cc(C(=O)Nc3c(C)cccc3C)c3ccccc3n2)cc1	0.1%
COc1ccc(C(=O)NC(N2CCCCC2)C(Cl)(Cl)Cl)cc1OC (stereo unspecified)	3.6%
CCCN1C(=O)c2ccccc2NC1c1ccc(O)c(OC)c1 (stereo unspecified)	-2.6%
Clc1ccc(/C=N\N2CCN(C(c3ccccc3)c3ccccc3)CC2)cc1	9.1%
COC(=O)C1=C(C)NC2=C(C(=O)CC(c3ccc(OC)c(OC)c3)C2)C1c1ccccc1OCc1ccccc1 (stereo unspecified)	60.6% (active)
COC(=O)C1=C(C)NC2=C(C(=O)c3ccccc32)C1c1ccc(-c2ccc([N+](=O)[O-])cc2C)o1 (stereo unspecified)	7.6%
O=C(NCCc1ccccc1)/C(=C/c1ccc(-c2cccc([N+](=O)[O-])c2)o1)NC(=O)c1ccccc1	8.1%
Cc1ccc(N(Cc2c(O)ccc3ccccc23)C(=O)c2cccc([N+](=O)[O-])c2)cc1	-2.5%
COc1ccc(NC2SC(=O)NC2=O)cc1 (stereo unspecified)	11.7%

SMILES	relative survival (cellular ATP)
O=C(CSc1nnc(-c2cccs2)n1-c1ccccc1)c1cccc([N+](=O)[O-])c1	-3.1%
CCCCOc1ccccc1C1Nc2ccccc2NC2=C1C(=O)CC(c1ccc(OC)c(OC)c1)C2 (stereo unspecified)	76.5% (active)
COC(=O)c1ccc(C2Nc3ccccc3NC3=C2C(=O)CC(c2ccccc2)C3)cc1 (stereo unspecified)	3.7%
NC(=O)c1c(NC(=O)c2ccc(Br)cc2)sc2c1CCCCCC2	3.1%
Cc1c(C(=O)Nc2ccc(NC(=O)c3ccc(C(C)(C)C)cc3)cc2)cccc1[N+](=O)[O-]	0.1%
CCOC(=O)CCc1c(C)nc2c(C)c(-c3ccc(C)cc3)[nH]n2c1=O	8.2%
COc1ccc(NC(=O)/C(C#N)=C/c2ccccc2[N+](=O)[O-])cc1	2.4%
CC(=O)C1=C(O)C(=O)N(CC2CCCO2)C1c1ccc(C(C)C)cc1 (stereo unspecified)	-5.9%
Cc1ccc(C(=O)Nc2ccc(Cl)cc2)o1	2.1%
CC(C)=N/N=C1/NC(=O)C(CC(=O)Nc2ccc(C)c(C)c2)S1 (stereo unspecified)	2%
COc1cccc(OCCCCOc2ccccc2OC)c1	6%
COc1cc(/C=N/n2cnnc2)cc(Br)c1OCCOc1ccc(C(C)(C)C)cc1	6.5%
CCOC1CC(c2ccccc2)=NN1c1ccccc1 (stereo unspecified)	2.7%
O=C(Nc1cccc(Br)c1)c1ccc(N2C(=O)c3cccnc3C2=O)cc1	4.6%
O=C1C(=O)N(Cc2ccccc2)C(c2ccc(F)cc2)/C1=C(/O)c1ccccc1 (stereo unspecified)	6.2%
CCc1c(C)sc(NC(=O)CCc2ccc(OC)cc2)c1C#N	4.9%
COc1ccc(C2/C(=C(\O)c3ccc(F)cc3)C(=O)C(=O)N2c2nncs2)cc1 (stereo unspecified)	-1.4%
CCN1C(=O)/C(=C/c2ccc(NC(=O)c3ccc4ncccc4c3)cc2)SC1=S	8.8%
